ATXN2 expr inh: inhibitors of ATXN2 expression. 0.72% of 360,000 active. Potency, µM (doses to about 57 µM), actives largely listed as inhibitors. HEK-293 ATXN2-luciferase reporter, luminescence, 24 h; also: nearly all actives have a fitted effect of over 55% in size
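ATXN2-luciferase reporter cells (luciferase flanked by upstream and downstream ATXN2 gene portions) were treated 24 h at 37 °C with compounds at up to 57 uM. SteadyGlo luminescence gave expression; GF-AFC fluorescence gave viability.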
DT40 TDP1 no CPT: qHTS for Inhibitors of human tyrosyl-DNA phosphodiesterase 1 (TDP1): qHTS in cells in absence of CPT; DT40 Tdp1-/- hTDP1 cells, no CPT, ATP luminescence, 48 h; Potency, µM (series often up to 46.2 µM), most hits filed as inhibitors; 15% of 420,000 active; also: nearly all actives have a fitted effect of over 55% in size
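Cells were dispensed at 400 per well, compounds added by pin tool, plates incubated ≥48 hr at 37 °C, then CellTiter-Glo added for 30 min at room temperature before luminescence reading. Line: DT40 Tdp1-/- complemented with hTDP1; camptothecin omitted.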
HepG2 tox: counter-screen for TGF-b inhibitors: cytotoxicity in HepG2 cells; HepG2 CAGA-GFP viability, ATP luminescence, 18 h; Potency, µM (series often up to 46.1 µM), usual class: cytotoxic; 0.76% of 410,000 active; AID 588856
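HepG2 CAGA-GFP cells (1000/well, DMEM with 1% FBS) received compound, then TGF-beta at 500 pg/mL final, and were incubated 18 hours at 37 degrees C. Viability was read by CellTiter-Glo luminescence. Media-only wells were set as complete cell-killing and DMSO as no toxicity.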
ATXN viability: viability counter-screen for ATXN expression inhibitors; S2 cells (HEK-293 line with an ATXN2-luciferase reporter) viability, CellTiter-Fluor protease fluorescence, 24 h; Potency, µM (series often up to 56.7 µM), usual class: cytotoxic; 0.49% of 400,000 active; AID 651635; also: nearly all actives have a fitted effect of over 40% in size
DT40 TDP1 CPT: growth inhibition of DT40 Tdp1-/-;hTDP1 cells with camptothecin (screen for TDP1 inhibitors); chicken DT40 Tdp1-/-;hTDP1 cells + 20 nM CPT, ATP luminescence, 48 h; Potency, µM (series often up to 46.2 µM), actives largely listed as inhibitors; 12% of 420,000 active; AID 686979; also: nearly all actives have a fitted effect of over 55% in size
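Chicken DT40 Tdp1-/- cells complemented with human TDP1, 400 cells/well, exposed to compounds plus 20 nM camptothecin for at least 48 h at 37 C; viability read as ATP content by CellTiter-Glo luminescence.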
TGFb SMAD3 inh: TGF-b pathway inhibition; HepG2 CAGA-GFP TGF-b/SMAD3 reporter, GFP fluorescence, 18 h; TGF-beta stimulated, 500 pg/mL final; Potency, µM (top dose mostly 46.1 µM), hits mostly inhibitors; 1.2% of 410,000 active; AID 588855; also: nearly all actives have a fitted effect of over 65% in size
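Using HEPG2 CAGA-GFP reporter cells at 1000 cells/well, we pinned test compounds, stimulated with recombinant TGF-beta (500 pg/mL final) and measured total well GFP after 18 h.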
Of the large screens only hits and unclear results are named; the others gave an inactive call. Rows were chosen to be rich in hits. Some 17% of all compounds tested hit in one or more screens of this group. Calls follow the shape of the dose curve; as a rule, active = well fitted curve in the direction sought with a large enough effect; inconclusive = small, poorly fitted or top-dose-only effect, or another doubt; inactive = no such curve, though single readings can be large; an effect the other way counts as inactive or inconclusive.

CCCN(C(=O)c1c(C)oc2ncn(CC(C)C)c(=O)c12)c1ccccc1C	DT40 TDP1 no CPT inconclusive, DT40 TDP1 CPT inconclusive
O=C(c1ccoc1)N1CCN(c2cc(-c3ccccc3)nc3cc(-c4ccc(Br)cc4)nn23)CC1	DT40 TDP1 no CPT 5.8µM, DT40 TDP1 CPT 12µM
O=C(O)c1ccc(-n2ncc3c2/C(=C/c2cccc([N+](=O)[O-])c2)CC3)cc1	DT40 TDP1 no CPT inconclusive, DT40 TDP1 CPT 16.4µM (no result: ATXN2 expr inh)
CC1(C)C(C#N)=C(N)OC2=C1C(=O)CCC2	none
Cc1ccc(N(CC(=O)N2CCc3ccccc32)S(=O)(=O)c2cccs2)cc1	DT40 TDP1 no CPT 18µM, DT40 TDP1 CPT inconclusive
CCc1ccc(OCC(O)CN2CCC(CN3C(=O)c4cccc5cccc(c45)C3=O)CC2)cc1 (centres undefined)	ATXN2 expr inh 25µM, DT40 TDP1 no CPT 21µM, DT40 TDP1 CPT 15µM (no result: ATXN viability)
Cc1ccc(OCCCCN2CCC(C)CC2)c(Br)c1	DT40 TDP1 no CPT inconclusive, DT40 TDP1 CPT 23µM
Cc1ccc(NS(=O)(=O)c2csc(C(N)=O)c2)cc1C	DT40 TDP1 no CPT 20.6µM, DT40 TDP1 CPT inconclusive
CSc1nnc(CCNC(=O)c2ccccc2C(F)(F)F)n1-c1ccc(F)cc1	none (no result: ATXN2 expr inh, HepG2 tox, TGFb SMAD3 inh)
Cc1cccc2cc(-c3nc4ccc(C(=O)O)cc4[nH]3)c(=O)oc12	DT40 TDP1 CPT inconclusive
OCCC1CN(Cc2ccon2)CCN1Cc1ccc(F)c(F)c1 (centres undefined)	none
Cc1cccc(NC(=O)Cc2c(F)cccc2Cl)n1	none
COc1ccc(NC(=O)C2c3ccccc3OCC(=O)N2C2CC2)cc1 (centres undefined)	none (no result: HepG2 tox, TGFb SMAD3 inh)
COc1cccc(C2=CC(c3ccc(OC)c(OC)c3OC)n3nnnc3N2)c1 (centres undefined)	none
O=C(NCCN1CCNC1=O)c1ccc2sc([C@H]3C[C@H](O)[C@@H](CO)O3)nc2c1	none
CC(C)CCn1c(=O)c(C(=O)N/N=C/c2cccc(F)c2)c(O)c2ccccc21	DT40 TDP1 no CPT 0.65µM, DT40 TDP1 CPT 1.3µM
Cn1c2ccccc2c2c(C(=O)N3CCN(c4ccccc4)CC3)cn(C3CCCC3)c(=O)c21	DT40 TDP1 no CPT 8.2µM, DT40 TDP1 CPT 26µM
COc1ccc(NS(=O)(=O)c2ccc(N3CCOCC3)c(NC(=O)c3ccc(OC)cc3)c2)cc1	DT40 TDP1 no CPT 16µM, DT40 TDP1 CPT 16µM, TGFb SMAD3 inh inconclusive
CCOC(=O)C1=C(COc2ccc(F)cc2Cl)NC(=O)NC1c1cc(C)ccc1C (centres undefined)	DT40 TDP1 no CPT 21µM, DT40 TDP1 CPT inconclusive
Cc1cccc2c(N=O)c(O)[nH]c12	DT40 TDP1 no CPT inconclusive, DT40 TDP1 CPT inconclusive, TGFb SMAD3 inh inconclusive
CC(=O)c1ccc(N2CCN(C(=S)Nc3cccc(F)c3)CC2)cc1	DT40 TDP1 no CPT 15µM, DT40 TDP1 CPT inconclusive
Cc1ccc(S(=O)(=O)NCC(=O)NCC(=O)N(C)Cc2ccc3ccccc3c2)cc1C	ATXN2 expr inh inconclusive, DT40 TDP1 CPT inconclusive, TGFb SMAD3 inh inconclusive
CN(Cc1ccccc1)S(=O)(=O)c1ccc(-c2cnc(C3CC3)o2)cc1	DT40 TDP1 no CPT inconclusive, ATXN viability inconclusive, DT40 TDP1 CPT inconclusive, TGFb SMAD3 inh inconclusive
C/C(=N\NC(=O)c1cccnc1)c1ccc(C)c([N+](=O)[O-])c1	ATXN viability inconclusive
O=C(Cn1c(=O)sc2ccc(Cl)cc21)N1CCN(CCO)CC1	none (no result: ATXN2 expr inh, HepG2 tox, TGFb SMAD3 inh)
CCc1ccc(-c2cc(C)no2)cc1S(=O)(=O)N1CCC(C)CC1	DT40 TDP1 no CPT 23µM, DT40 TDP1 CPT inconclusive
O=C(Nc1ccc2ccccc2n1)Nc1cccs1	none
CC1(Oc2ccccc2-c2ccno2)CCN(Cc2csc3ccccc23)C1 (centres undefined)	DT40 TDP1 no CPT inconclusive, DT40 TDP1 CPT 18µM
O=C(Nc1ccc(NC(=S)NC(=O)C(c2ccccc2)c2ccccc2)cc1)c1ccccc1	DT40 TDP1 no CPT 15µM, DT40 TDP1 CPT inconclusive
CCn1nc(C)c(CNC(=O)c2ccc(OC3CCN(Cc4ccccn4)CC3)cc2)c1C	DT40 TDP1 no CPT 2.9µM, ATXN viability inconclusive, DT40 TDP1 CPT 6.5µM
CCOC(=O)c1nnc(-c2ccc(C)cc2)nc1Sc1ccc(Cl)cc1	DT40 TDP1 no CPT 8.2µM, DT40 TDP1 CPT 8.2µM, TGFb SMAD3 inh inconclusive
CC(C)(C)c1cc(C(=O)NN)n(Cc2ccc(F)cc2)n1	none (no result: ATXN2 expr inh, ATXN viability)
CN(Cc1cccs1)C(=O)c1ccc(S(=O)(=O)N2CCCCC2)cc1	DT40 TDP1 no CPT inconclusive, DT40 TDP1 CPT inconclusive (no result: ATXN2 expr inh)
C=CCCN([C@H](CO)Cc1ccccc1)S(=O)(=O)c1ccccc1Br	DT40 TDP1 CPT inconclusive, TGFb SMAD3 inh inconclusive
COC(=O)N1CCC2(CCN(C(=O)Nc3ccc(OC)cc3)CC2)CC1	none (no result: ATXN2 expr inh, HepG2 tox, ATXN viability, TGFb SMAD3 inh)
Cc1csc(NC(C)c2nc3cc(Cl)c(Cl)cc3n2CCCO)n1 (centres undefined)	DT40 TDP1 CPT inconclusive
CCc1nc2ccc(C(=O)Nc3cc(-c4ccccc4)ccc3OC)cn2c1N(C)Cc1ccc(OC)cc1	DT40 TDP1 no CPT 8.2µM, DT40 TDP1 CPT 7.3µM
CCOCCCNC(c1ccccc1)c1ccncc1 (centres undefined)	none (no result: ATXN2 expr inh)
NS(=O)(=O)c1ccc(CCNS(=O)(=O)c2ccccc2)cc1	none
COc1ccc(COCC(O)CN2CCC(CN3C(=O)c4cccc5cccc(c45)C3=O)CC2)cc1OC (centres undefined)	DT40 TDP1 no CPT 21µM, ATXN viability inconclusive, DT40 TDP1 CPT inconclusive
Fc1ccc(-c2nnc3ccc(N4CCc5ccccc5C4)nn23)cc1	ATXN2 expr inh 32µM, DT40 TDP1 no CPT 8.2µM, DT40 TDP1 CPT 9.2µM (no result: ATXN viability)

Screening data from PubChem BioAssay.
